Source: paper PMC7862700, “An all-to-all approach to the identification of sequence-specific readers for epigenetic DNA modifications on cytosine”

Tests used:
Test in all cases: DAPPL (digital affinity profiling via proximity ligation, sequencing); 10 mM Tris-HCl pH 7.5, 50 mM NaCl, 1 mM DTT, 4% glycerol, room temperature, 30 min; GST-TFs on glutathione beads, 16-mer random dsDNA library, 0.1% formaldehyde crosslink after washing; high values mean tight binding
[1] = biological target: T1, FLI1 (Homo sapiens, UniProt Q01543 1-452); details: protein: recombinant; tags: N-terminal GST; dsDNA, one strand shown
T1 sequence: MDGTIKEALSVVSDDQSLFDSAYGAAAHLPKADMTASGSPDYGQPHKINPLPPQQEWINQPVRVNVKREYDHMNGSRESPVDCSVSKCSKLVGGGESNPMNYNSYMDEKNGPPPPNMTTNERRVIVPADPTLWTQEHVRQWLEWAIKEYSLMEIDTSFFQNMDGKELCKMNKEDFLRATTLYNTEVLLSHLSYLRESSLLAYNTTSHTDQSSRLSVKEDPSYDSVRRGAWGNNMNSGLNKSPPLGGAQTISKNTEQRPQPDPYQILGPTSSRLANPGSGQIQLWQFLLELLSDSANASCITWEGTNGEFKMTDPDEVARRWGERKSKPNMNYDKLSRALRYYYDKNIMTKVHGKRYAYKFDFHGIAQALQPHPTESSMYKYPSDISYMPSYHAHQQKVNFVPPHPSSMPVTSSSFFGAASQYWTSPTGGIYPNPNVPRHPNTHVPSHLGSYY
Outline: (§1)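 Binding signal is defined as a hexamer's read frequency for one factor over its frequency for the tag-only sample. To obtain reads, GST-fused human transcription factors were expressed in yeast, captured on glutathione beads, barcoded with DNA and pooled with that sample. Pools met 200 nmole of a 16-mer random double-stranded DNA library in Tris/NaCl/DTT/glycerol buffer for 30 min at room temperature before washing, 0.1% formaldehyde crosslinking, proximity ligation (BsaI/T4 ligase, 1 h, 37 °C), PCR and Illumina NextSeq500 sequencing.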

[2] = biological target: T2, ELK1 (Homo sapiens, UniProt P19419 1-428); details: protein: recombinant; tags: N-terminal GST; dsDNA, one strand shown
T2 sequence: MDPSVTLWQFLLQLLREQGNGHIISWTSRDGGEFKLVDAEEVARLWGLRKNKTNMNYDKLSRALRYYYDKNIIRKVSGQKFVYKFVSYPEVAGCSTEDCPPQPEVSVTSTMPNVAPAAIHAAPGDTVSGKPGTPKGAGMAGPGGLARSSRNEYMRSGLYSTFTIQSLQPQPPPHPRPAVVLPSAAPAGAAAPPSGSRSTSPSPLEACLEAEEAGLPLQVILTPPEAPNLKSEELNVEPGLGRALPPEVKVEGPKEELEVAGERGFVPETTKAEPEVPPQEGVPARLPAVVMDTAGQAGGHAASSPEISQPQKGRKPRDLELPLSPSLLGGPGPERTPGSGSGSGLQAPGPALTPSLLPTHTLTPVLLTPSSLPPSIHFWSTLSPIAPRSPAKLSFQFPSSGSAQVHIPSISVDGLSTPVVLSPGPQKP
Outline: as §1

[3] = biological target: T3, GABPA (Homo sapiens, UniProt Q06546 1-454); details: protein: recombinant; tags: N-terminal GST; dsDNA, one strand shown
T3 sequence: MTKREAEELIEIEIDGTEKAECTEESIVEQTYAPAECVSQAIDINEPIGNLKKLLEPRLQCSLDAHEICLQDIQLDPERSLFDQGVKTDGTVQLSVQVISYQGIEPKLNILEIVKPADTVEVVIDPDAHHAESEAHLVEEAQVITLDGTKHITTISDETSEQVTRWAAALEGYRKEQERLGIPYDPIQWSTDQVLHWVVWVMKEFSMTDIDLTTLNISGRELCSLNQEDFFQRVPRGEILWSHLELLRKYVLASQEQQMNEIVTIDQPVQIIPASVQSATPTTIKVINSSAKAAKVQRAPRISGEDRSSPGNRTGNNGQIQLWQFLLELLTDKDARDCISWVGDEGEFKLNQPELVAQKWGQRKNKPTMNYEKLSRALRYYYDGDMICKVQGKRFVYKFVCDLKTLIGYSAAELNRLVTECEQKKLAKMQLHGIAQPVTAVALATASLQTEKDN
Outline: as §1

[4] = biological target: T4, ERG (Homo sapiens, UniProt P11308 1-479); details: protein: recombinant; tags: N-terminal GST; dsDNA, one strand shown
T4 sequence: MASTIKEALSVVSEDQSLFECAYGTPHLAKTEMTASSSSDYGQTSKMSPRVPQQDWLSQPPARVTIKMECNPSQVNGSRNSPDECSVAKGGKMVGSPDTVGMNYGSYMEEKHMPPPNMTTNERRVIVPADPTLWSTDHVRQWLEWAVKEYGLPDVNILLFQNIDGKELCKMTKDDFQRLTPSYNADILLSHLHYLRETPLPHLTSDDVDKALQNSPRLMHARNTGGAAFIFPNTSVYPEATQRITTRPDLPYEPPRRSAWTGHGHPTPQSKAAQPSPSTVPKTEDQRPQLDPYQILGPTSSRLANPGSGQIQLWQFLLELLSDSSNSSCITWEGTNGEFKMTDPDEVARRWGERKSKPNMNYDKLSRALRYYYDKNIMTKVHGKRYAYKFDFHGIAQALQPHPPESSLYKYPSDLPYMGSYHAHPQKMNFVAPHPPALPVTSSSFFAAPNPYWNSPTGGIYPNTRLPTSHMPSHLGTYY
Outline: as §1

[5] = biological target: ELF1 (Homo sapiens, UniProt P32519 1-619); details: protein: recombinant; tags: N-terminal GST; dsDNA, one strand shown
Sequence of ELF1 (P32519 whole entry): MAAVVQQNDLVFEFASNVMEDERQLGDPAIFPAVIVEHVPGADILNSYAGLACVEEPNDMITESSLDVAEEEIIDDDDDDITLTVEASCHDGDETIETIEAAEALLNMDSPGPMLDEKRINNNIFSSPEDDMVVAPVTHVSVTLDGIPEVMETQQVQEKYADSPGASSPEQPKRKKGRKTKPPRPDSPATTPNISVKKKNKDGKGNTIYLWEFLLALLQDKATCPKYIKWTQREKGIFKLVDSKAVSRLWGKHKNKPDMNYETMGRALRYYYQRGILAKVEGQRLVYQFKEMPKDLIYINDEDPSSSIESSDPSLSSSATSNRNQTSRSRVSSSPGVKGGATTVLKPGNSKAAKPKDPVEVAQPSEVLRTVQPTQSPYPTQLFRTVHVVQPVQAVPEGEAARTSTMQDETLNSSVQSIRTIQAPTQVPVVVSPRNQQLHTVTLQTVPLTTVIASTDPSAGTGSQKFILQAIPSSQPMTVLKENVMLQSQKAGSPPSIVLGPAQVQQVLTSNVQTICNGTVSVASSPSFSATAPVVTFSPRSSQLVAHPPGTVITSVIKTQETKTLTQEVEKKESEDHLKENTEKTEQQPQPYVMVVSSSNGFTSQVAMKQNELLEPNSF
Outline: as §1

[6] = biological target: T5, EHF (Homo sapiens, UniProt Q9NZC4 1-300); details: protein: recombinant; tags: N-terminal GST; dsDNA, one strand shown
T5 sequence: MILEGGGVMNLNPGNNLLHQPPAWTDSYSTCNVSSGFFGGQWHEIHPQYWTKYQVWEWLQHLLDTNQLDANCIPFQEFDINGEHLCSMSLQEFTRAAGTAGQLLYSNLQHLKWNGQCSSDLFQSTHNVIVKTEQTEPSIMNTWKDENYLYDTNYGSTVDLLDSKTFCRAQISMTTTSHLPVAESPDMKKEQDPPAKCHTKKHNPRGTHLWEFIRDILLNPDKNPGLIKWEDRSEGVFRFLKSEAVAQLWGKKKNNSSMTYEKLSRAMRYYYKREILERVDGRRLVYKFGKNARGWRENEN
Outline: as §1

[7] = biological target: SPI1 (Homo sapiens, UniProt P17947 1-270); details: protein: recombinant; tags: N-terminal GST; dsDNA, one strand shown
Outline: as §1

[8] = biological target: SPIB (Homo sapiens, UniProt Q01892 1-262); details: protein: recombinant; tags: N-terminal GST; dsDNA, one strand shown
Sequence of SPIB (Q01892 whole entry): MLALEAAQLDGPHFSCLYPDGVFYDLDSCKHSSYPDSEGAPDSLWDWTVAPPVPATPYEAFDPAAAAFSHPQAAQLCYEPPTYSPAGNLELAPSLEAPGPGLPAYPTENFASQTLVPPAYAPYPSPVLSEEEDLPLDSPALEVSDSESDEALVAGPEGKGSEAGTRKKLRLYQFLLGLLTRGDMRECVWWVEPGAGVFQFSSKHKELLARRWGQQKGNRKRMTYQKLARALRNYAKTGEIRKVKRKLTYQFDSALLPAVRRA
Outline: as §1

[9] = biological target: T6, ELK3 (Homo sapiens, UniProt P41970 1-407); details: protein: recombinant; tags: N-terminal GST; dsDNA, one strand shown
T6 sequence: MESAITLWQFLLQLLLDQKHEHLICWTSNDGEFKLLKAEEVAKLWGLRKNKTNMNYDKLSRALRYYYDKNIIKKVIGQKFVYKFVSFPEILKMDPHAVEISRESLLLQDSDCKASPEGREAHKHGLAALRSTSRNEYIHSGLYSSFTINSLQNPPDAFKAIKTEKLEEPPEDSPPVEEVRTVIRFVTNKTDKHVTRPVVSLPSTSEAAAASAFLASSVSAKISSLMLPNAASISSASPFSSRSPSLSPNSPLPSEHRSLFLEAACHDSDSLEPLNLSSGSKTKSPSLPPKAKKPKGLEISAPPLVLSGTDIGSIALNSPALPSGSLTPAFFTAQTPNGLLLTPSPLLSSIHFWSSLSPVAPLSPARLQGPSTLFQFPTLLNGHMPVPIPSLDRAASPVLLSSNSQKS
Outline: as §1

[10] = biological target: T7, FEV (Homo sapiens, UniProt Q99581 1-238); details: protein: recombinant; tags: N-terminal GST; dsDNA, one strand shown
T7 sequence: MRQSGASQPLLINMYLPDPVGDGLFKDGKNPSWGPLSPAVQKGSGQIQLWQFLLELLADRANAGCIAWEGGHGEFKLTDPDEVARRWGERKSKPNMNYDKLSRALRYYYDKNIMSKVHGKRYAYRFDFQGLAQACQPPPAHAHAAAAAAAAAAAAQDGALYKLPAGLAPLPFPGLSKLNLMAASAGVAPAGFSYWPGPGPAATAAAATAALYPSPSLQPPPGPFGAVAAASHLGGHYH
Outline: as §1

[11] = biological target: ETV5 (Homo sapiens, UniProt P41161 1-510); details: protein: recombinant; tags: N-terminal GST; dsDNA, one strand shown
Sequence of ETV5 (P41161 whole entry): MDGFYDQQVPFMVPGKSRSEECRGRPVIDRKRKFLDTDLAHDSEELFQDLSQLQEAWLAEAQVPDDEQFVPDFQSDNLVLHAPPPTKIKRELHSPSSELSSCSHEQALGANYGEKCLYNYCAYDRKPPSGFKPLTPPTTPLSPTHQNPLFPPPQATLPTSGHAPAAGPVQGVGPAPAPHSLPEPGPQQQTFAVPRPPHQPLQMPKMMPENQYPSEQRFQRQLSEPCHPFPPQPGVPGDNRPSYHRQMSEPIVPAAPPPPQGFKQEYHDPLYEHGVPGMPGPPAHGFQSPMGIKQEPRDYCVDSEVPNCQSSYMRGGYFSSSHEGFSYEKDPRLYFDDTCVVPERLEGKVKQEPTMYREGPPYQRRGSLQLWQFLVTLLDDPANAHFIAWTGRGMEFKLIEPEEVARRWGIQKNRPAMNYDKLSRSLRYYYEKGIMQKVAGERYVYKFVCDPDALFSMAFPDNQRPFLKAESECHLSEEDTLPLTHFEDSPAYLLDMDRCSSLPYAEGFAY
Outline: as §1

[12] = biological target: HSF1 (Homo sapiens, UniProt Q00613 1-529); details: protein: recombinant; tags: N-terminal GST; chain copies: 3; dsDNA, one strand shown
Sequence of HSF1 (Q00613 whole entry): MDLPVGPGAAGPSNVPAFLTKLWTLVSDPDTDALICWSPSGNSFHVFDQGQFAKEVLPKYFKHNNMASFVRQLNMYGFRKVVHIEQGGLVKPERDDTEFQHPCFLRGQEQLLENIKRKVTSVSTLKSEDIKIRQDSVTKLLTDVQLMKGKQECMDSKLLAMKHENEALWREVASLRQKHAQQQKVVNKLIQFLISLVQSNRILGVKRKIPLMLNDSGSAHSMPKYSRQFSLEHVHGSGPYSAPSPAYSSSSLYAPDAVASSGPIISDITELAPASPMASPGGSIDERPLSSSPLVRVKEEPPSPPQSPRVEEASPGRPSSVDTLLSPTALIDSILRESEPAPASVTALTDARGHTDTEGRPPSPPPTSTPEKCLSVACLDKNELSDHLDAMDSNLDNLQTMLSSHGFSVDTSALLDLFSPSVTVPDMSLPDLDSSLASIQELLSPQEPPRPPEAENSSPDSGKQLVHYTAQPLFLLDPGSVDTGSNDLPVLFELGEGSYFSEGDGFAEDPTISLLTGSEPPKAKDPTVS
Outline: as §1

[13] = biological target: T8, SPIC (Homo sapiens, UniProt Q8N5J4 1-248); details: protein: recombinant; tags: N-terminal GST; dsDNA, one strand shown
T8 sequence: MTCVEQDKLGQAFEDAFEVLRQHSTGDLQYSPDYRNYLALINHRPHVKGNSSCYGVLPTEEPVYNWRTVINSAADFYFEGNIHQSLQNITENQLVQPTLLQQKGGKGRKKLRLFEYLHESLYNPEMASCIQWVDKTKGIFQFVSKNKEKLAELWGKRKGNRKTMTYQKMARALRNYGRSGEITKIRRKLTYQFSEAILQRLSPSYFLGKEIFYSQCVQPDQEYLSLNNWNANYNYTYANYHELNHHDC
Outline: as §1

[14] = biological target: ELF4 (Homo sapiens, UniProt Q99607 1-663); details: protein: recombinant; tags: N-terminal GST; dsDNA, one strand shown
Sequence of ELF4 (Q99607 whole entry): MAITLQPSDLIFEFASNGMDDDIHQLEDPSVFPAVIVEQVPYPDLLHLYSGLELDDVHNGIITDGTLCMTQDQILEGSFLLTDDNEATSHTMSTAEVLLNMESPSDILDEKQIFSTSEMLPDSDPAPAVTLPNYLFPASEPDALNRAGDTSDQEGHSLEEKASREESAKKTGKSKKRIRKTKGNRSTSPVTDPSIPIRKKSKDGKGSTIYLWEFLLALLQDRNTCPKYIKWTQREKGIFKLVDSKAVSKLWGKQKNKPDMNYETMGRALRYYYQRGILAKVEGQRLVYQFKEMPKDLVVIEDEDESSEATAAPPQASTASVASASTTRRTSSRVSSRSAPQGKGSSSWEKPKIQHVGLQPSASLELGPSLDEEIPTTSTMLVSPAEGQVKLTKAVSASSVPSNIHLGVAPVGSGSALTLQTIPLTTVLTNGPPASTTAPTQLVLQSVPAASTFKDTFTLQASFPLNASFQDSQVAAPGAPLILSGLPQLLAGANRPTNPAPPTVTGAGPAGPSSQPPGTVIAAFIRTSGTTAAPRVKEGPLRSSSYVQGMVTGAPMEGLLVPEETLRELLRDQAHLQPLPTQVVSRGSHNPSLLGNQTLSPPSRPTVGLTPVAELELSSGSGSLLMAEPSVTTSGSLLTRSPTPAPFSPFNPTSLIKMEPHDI
Outline: as §1

[15] = biological target: T9, ELK4 (Homo sapiens, UniProt P28324-2 1-405); details: protein: recombinant; tags: N-terminal GST; dsDNA, one strand shown
T9 sequence: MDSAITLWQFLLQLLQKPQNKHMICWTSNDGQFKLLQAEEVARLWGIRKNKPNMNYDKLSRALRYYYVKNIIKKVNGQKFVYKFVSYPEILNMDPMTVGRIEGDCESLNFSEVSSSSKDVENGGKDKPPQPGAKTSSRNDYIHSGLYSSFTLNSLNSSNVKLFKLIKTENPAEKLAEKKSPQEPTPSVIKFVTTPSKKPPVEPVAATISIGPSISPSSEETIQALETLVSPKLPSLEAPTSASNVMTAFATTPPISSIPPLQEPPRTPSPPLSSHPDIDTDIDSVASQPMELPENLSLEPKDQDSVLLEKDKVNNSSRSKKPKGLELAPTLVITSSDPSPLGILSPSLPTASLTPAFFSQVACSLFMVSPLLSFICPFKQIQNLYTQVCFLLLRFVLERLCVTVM
Outline: as §1

[16] = biological target: T10, ETV2 (Homo sapiens, UniProt O00321 1-342); details: protein: recombinant; tags: N-terminal GST; dsDNA, one strand shown
T10 sequence: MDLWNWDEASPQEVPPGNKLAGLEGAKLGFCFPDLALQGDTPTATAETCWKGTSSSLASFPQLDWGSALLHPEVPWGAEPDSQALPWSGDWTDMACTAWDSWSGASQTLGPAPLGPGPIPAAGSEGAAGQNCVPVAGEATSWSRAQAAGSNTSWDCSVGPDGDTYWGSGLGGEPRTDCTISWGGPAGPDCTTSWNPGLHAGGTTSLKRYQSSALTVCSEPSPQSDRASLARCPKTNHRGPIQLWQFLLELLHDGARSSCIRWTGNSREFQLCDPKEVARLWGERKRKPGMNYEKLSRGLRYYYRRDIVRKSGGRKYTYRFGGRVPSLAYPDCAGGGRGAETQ
Outline: as §1

[17] = biological target: CRX (Homo sapiens, UniProt O43186 1-299); details: protein: recombinant; tags: N-terminal GST; dsDNA, one strand shown
Sequence of CRX (O43186 whole entry): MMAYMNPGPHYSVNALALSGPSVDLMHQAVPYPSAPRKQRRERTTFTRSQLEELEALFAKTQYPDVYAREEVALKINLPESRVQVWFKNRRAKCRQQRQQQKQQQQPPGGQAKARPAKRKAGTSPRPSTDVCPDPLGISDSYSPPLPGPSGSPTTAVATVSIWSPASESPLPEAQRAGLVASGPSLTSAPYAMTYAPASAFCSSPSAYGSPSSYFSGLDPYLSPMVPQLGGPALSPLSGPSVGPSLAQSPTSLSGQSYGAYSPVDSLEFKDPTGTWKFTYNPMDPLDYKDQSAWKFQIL
Outline: as §1

[18] = biological target: ETV1 (Homo sapiens, UniProt P50549 1-477); details: protein: recombinant; tags: N-terminal GST; dsDNA, one strand shown
Sequence of ETV1 (P50549 whole entry): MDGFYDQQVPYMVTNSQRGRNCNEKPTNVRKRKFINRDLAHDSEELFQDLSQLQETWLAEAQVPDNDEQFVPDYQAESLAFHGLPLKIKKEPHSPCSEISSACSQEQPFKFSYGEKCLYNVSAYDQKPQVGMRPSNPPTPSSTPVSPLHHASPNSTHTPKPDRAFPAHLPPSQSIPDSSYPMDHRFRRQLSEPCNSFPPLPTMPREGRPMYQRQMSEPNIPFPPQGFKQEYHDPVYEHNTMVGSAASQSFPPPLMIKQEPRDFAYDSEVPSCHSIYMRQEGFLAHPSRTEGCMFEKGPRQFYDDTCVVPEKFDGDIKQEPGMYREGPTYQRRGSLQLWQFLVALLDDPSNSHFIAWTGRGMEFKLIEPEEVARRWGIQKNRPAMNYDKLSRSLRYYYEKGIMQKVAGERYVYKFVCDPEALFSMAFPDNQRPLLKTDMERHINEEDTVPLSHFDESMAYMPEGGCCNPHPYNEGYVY
Outline: as §1

Sequence | binding signal [1] | binding signal [2] | binding signal [3] | binding signal [4] | binding signal [5] | binding signal [6] | binding signal [7] | binding signal [8] | binding signal [9] | binding signal [10] | binding signal [11] | binding signal [12] | binding signal [13] | binding signal [14] | binding signal [15] | binding signal [16] | binding signal [17] | binding signal [18]
TTAGAA | 1 fold enrichment (6-mer frequency, TF over GST control) | 1.02 fold enrichment (6-mer frequency, TF over GST control) | 1.01 fold enrichment (6-mer frequency, TF over GST control) | 1.05 fold enrichment (6-mer frequency, TF over GST control) | 1.14 fold enrichment (6-mer frequency, TF over GST control) | 1.14 fold enrichment (6-mer frequency, TF over GST control) | 1.13 fold enrichment (6-mer frequency, TF over GST control) | 1.03 fold enrichment (6-mer frequency, TF over GST control) | 1.06 fold enrichment (6-mer frequency, TF over GST control) | 1.02 fold enrichment (6-mer frequency, TF over GST control) | 1.01 fold enrichment (6-mer frequency, TF over GST control) | 1.93 fold enrichment (6-mer frequency, TF over GST control) | 1.25 fold enrichment (6-mer frequency, TF over GST control) | 1.04 fold enrichment (6-mer frequency, TF over GST control) | 1.1 fold enrichment (6-mer frequency, TF over GST control) | 1.13 fold enrichment (6-mer frequency, TF over GST control) | 2.08 fold enrichment (6-mer frequency, TF over GST control) | 1.11 fold enrichment (6-mer frequency, TF over GST control)
ACTCGA | 1.35 fold enrichment (6-mer frequency, TF over GST control) | 1.48 fold enrichment (6-mer frequency, TF over GST control) | 1.44 fold enrichment (6-mer frequency, TF over GST control) | 1.22 fold enrichment (6-mer frequency, TF over GST control) | 1.49 fold enrichment (6-mer frequency, TF over GST control) | 1.14 fold enrichment (6-mer frequency, TF over GST control) | 1.26 fold enrichment (6-mer frequency, TF over GST control) | 1.24 fold enrichment (6-mer frequency, TF over GST control) | 1.27 fold enrichment (6-mer frequency, TF over GST control) | 1.29 fold enrichment (6-mer frequency, TF over GST control) | 1.27 fold enrichment (6-mer frequency, TF over GST control) | 1.99 fold enrichment (6-mer frequency, TF over GST control) | 1.51 fold enrichment (6-mer frequency, TF over GST control) | 1.31 fold enrichment (6-mer frequency, TF over GST control) | 1.35 fold enrichment (6-mer frequency, TF over GST control) | 1.46 fold enrichment (6-mer frequency, TF over GST control) | 1.37 fold enrichment (6-mer frequency, TF over GST control) | 1.33 fold enrichment (6-mer frequency, TF over GST control)
